100 molecules from ChEMBL document CHEMBL1201862, “PubChem BioAssay data set” (2004) can be followed below.

The whole screen tested about 400,000 compounds, of which about 2,100 (0.53%) were called active. Roughly 14% stayed inconclusive and do not appear here. No rule for the calls is given here. What follows is part of a selection rich in actives, with near analogues and random picks from the rest.

Ataxin-2 (Homo sapiens), sequence (Q99700 whole entry): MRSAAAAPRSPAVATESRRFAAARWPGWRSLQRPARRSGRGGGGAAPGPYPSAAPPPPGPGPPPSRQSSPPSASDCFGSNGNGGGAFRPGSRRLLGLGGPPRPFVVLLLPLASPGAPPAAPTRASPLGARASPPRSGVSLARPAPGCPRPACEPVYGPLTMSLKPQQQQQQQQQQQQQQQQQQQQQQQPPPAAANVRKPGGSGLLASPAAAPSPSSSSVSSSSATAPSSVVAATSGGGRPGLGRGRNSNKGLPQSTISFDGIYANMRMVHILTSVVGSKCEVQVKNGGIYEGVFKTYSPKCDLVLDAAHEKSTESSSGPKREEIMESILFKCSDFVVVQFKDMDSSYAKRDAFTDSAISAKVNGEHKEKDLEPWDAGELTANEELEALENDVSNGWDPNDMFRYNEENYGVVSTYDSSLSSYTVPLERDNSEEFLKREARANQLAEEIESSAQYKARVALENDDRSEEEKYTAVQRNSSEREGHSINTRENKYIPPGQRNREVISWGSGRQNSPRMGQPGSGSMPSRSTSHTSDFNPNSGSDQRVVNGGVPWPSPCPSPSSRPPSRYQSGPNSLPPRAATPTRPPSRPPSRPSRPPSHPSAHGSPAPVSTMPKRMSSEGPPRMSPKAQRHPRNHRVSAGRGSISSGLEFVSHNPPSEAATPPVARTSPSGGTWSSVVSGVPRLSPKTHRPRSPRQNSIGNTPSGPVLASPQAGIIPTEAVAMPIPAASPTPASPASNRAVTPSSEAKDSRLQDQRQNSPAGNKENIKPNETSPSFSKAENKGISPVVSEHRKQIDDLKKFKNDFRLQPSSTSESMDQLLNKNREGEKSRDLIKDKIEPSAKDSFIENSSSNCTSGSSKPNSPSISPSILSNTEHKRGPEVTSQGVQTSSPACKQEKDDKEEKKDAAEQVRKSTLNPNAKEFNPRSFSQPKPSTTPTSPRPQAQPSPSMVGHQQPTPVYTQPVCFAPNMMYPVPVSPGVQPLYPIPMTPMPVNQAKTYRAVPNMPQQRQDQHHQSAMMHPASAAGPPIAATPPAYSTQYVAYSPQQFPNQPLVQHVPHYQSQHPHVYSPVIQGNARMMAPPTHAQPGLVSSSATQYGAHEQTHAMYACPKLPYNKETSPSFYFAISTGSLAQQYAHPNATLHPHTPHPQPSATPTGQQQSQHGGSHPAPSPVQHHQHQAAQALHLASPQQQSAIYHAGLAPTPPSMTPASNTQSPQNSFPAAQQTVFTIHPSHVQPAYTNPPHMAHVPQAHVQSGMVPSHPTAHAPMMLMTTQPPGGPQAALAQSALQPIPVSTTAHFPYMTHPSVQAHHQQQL

This test has as its target Ataxin-2 (Homo sapiens) (UniProt Q99700). The test is described as follows: qHTS for Inhibitors of ATXN expression. It counts as functional. A general note: Quantitative high-throughput screening tests each substance at several concentrations.
With `CCOC(=O)c1sc(NC(=O)c2ccoc2C)c(C(N)=O)c1C`, the Potency entry is “inactive”.
Under `O=[N+]([O-])c1ccc(/C=N/n2cnc3ccccc32)s1` stands 22.4 µM (active); under `CCN(CC)c1ccc2cc(C(=O)c3cccs3)c(=O)oc2c1`, “inactive”; under `Nc1ccc2c3c(cccc13)C(=O)N(c1ccccc1)C2=O`, “inactive”.
The value for `NNC(=O)c1sc(-c2ccccc2)cc1N` was “inactive”; that for `CCN(CC)c1ccc2cc(-c3nc(-c4ccc(OC)cc4)cs3)c(=O)oc2c1` was “inactive”; that for `CC1=CC(C)(C)Nc2ccc(OC(=O)C(C)N3C(=O)c4ccccc4C3=O)cc21` (stereo not given) was 39.8 µM (active).
The value for `CCCCCCCCN1C(=O)[C@H](CC(=O)NCCC(C)C)C[C@@]2(C(=O)OCC)CCCC=C12` was 39.8 µM (active).
Regarding `CC1(C)Cc2c(cnn2-c2cccc(F)c2)C(NC(=O)CSc2ccccn2)C1` (stereo not given), the Potency entry was “inactive”.
As to `CC12CCC(C1)C(C)(C)C2NS(=O)(=O)c1ccc(F)cc1` (stereo not given), the Potency result is “inactive”.
For the molecule `O=C(Nc1ccc(S(=O)(=O)Nc2ccccn2)cc1)c1cccc(Cl)c1`, the Potency entry was “inactive”.
The value for `O=c1cc(-c2ccccc2)c2c(O)cc(O)cc2o1` was “inactive”; that for `CCOc1ccc2nc3cc(N=Nc4ccc(N)nc4N)ccc3c(N)c2c1` was 10.6 µM (active).
The value for `NC(=O)c1cc(S(=O)(=O)N2CCCCC2)cs1` was “inactive”.
The value for `COc1ccc([C@H]2C[C@H](O)[C@@H](n3cc(-c4ccc(F)cc4)nn3)CN2CC2CCCCC2)cc1` was 39.8 µM (active).
`CCn1c(=N)c(C(=O)NCc2ccccc2)cc2c(=O)n3cccc(C)c3nc21`: the Potency result was “inactive”.
Under `COCCNc1c2c(c(C#N)c3nc4ccccc4n13)CCCC2` stands “inactive”.
Under `COc1cccc2c1C(=O)c1c(O)c3c(c(O)c1C2=O)C[C@](O)(C(C)=O)C[C@H]3O[C@@H]1C[C@H](N)[C@H](O)[C@H](C)O1` stands 1 µM (active); under `CN(C)c1ccc(/C=N/CCc2ccc(S(N)(=O)=O)cc2)cc1`, “inactive”.
The value for `CC[C@]12c3[nH]c4ccccc4c3CCN1C(=O)C(CC(=O)NC/C=C(\C)CCC=C(C)C)C[C@@H]2C(=O)N1CCN(C(=O)c2ccco2)CC1` (stereo not given in full) was 31.6 µM (active); that for `Cn1c(C(=O)NCC2CCCO2)cc2c(=O)n3ccccc3nc21` (stereo not given) was “inactive”; that for `O=c1cc(Cl)c(-c2ccccc2)nn1Cc1ccc(Cl)cc1` was “inactive”.
Regarding `CC(=O)c1sc2nsc(SCCN3CCOCC3)c2c1N`, the Potency entry is “inactive”.
Under `O=C(c1ccco1)N1CCN(c2c(O)nc3ccc(Cl)cc3c2-c2ccccc2)CC1` stands 28.2 µM (active); under `CCN(CCCNC(=O)c1cc(Nc2ccccc2OC)nc2ccccc12)c1cccc(C)c1`, “inactive”; under `CCNC(=S)N/N=C/c1sc(N2CCCCC2)nc1-c1cccs1`, “inactive”.
In the case of `CCOCCCn1c(=N)c(C(=O)NC2CCCCC2)cc2c(=O)n3ccccc3nc21`, the Potency result is “inactive”.
The value for `COc1ccc(NC(=O)CSc2nnc3n2CCCCC3)cc1S(=O)(=O)N1CCOCC1` was “inactive”; that for `CCCCn1nnnc1C(c1cc2ccccc2o1)N(CCN(C)C)Cc1ccccc1` (stereo not given) was 28.2 µM (active); that for `CCC(C)n1c(=N)c(C#N)cc2c(=O)n3cccc(C)c3nc21` (stereo not given) was “inactive”.
Consider `Cc1ccc2c(Cl)cc(Cl)c(OCC(=O)O)c2n1`, for which the Potency result was “inactive”.
Under `COc1ccc(CSc2ncnc3sccc23)cc1F` stands “inactive”; under `Cc1ccc(C2OC34CCCCCC3C(C#N)(C(=N)O4)C2(C#N)C#N)cc1` (stereo not given), “inactive”; under `COc1ccccc1/C=[N+](\[O-])C1SC(=S)N(C)C1(C)C` (stereo not given), “inactive”.
Take `O=C(NCc1ccco1)c1cc(NS(=O)(=O)c2cccc([N+](=O)[O-])c2)ccc1O`: the Potency entry was “inactive”.
The value for `COc1ccccc1-c1noc(CSc2nnc(Cc3ccccc3)n2-c2ccc(C)c(C)c2)n1` was 35.5 µM (active).
In the case of `Brc1cccc(OCCN2CCc3ccccc3C2)c1`, the Potency entry is “inactive”.
The value for `COc1ccc(-c2cc(=O)oc3c(C)c(O)c(CN(C)C)cc23)cc1` was “inactive”.
Under `CCN(CC)c1ccc(-n2nc3cc(C)c(NC(=O)c4ccccc4F)cc3n2)cc1` stands “inactive”; under `CN(C)CCNC(=O)c1cccc(-c2cnc3c(NC=O)cc(-c4cc(F)c(F)c(F)c4)cn23)c1`, 25.1 µM (active).
The value for `N#Cc1cnn2c3c(cnc12)C(=O)N1CCc2ccccc2C1C3` (stereo not given) was “inactive”; that for `O=C1NC[C@H](Cc2ccccc2)N(C[C@@H]2CCCN2C[C@H](Cc2ccccc2)N2C[C@H](Cc3ccccc3)N(CC3CCCCC3)C(=O)C2=O)C1=O` was 39.8 µM (active); that for `N=c1n(CCN2CCCC2)c2ccccc2n1CC(O)c1ccc(Cl)c(Cl)c1` (stereo not given) was 31.6 µM (active).
In the case of `COc1ccc(-c2cc(=O)oc3cc(OC(=O)C4CCCCC4)ccc23)cc1`, the Potency entry is “inactive”.
Under `CN1/C(=C\C(=O)c2cccnc2)C(C)(C)c2ccccc21` stands “inactive”; under `Clc1ccc(-c2cn3nc4c(nc3n2)CCCC4)cc1`, “inactive”.
Under `COc1ccc(-c2ccc3[nH]c4c(c3c2)CCN2C[C@@H]([C@H](C)O)[C@@H](N(C)C(=O)Nc3cc(Cl)cc(Cl)c3)C[C@@H]42)cc1` stands 35.5 µM (active); under `O=C(CCS(=O)(=O)c1ccccc1)Nc1nc2c(s1)COc1ccccc1-2`, 33.6 µM (active).
For `CN(C)/C=N/c1nc2nccc(-c3cccs3)n2n1`, the Potency result was “inactive”.
Under `COc1ccc(-c2csc(NC(=O)CSc3nnnn3C)n2)c(OC)c1` stands “inactive”.
The value for `CCCn1nc(-c2ccccc2)c2nc3ccccc3nc21` was “inactive”.
The value for `COc1ccccc1Nc1nn2c(=O)c3ccc(C(=O)NCCC4=CCCCC4)cc3nc2s1` was 6.31 µM (active); that for `Cc1noc2ncnc(N3CCCC(C(=O)Nc4cccc(C(F)(F)F)c4)C3)c12` (stereo not given) was 31.6 µM (active); that for `CN1CCc2c(sc3c2C(=O)NC(/C=C\c2ccccc2)N3)C1` (stereo not given) was “inactive”.
`Cc1cccc(NC(c2ccccc2C)c2ccc3ccc(C)nc3c2O)n1` (stereo not given): the Potency result is “inactive”.
Under `CCC(=O)NC(=S)Nc1ccc(S(=O)(=O)NC2CCCCC2)cc1` stands “inactive”; under `CCOC(=O)c1c(N)sc(C(=O)Nc2ccccc2)c1C`, “inactive”.
Turning to `C/C(=N\NC(=O)c1ccc(CN2CCOCC2)cc1)c1ccc([N+](=O)[O-])cc1`, the Potency entry is “inactive”.
On to `COc1ccc2[nH]c3nc(SCc4nnc(-c5ccc(C)cc5)o4)nnc3c2c1`, for which the Potency is 22.4 µM (active).
The value for `COc1ccc(C2c3c(ncn(CCN4CCOCC4)c3=N)Oc3ccc4ccccc4c32)cc1OC` (stereo not given) was 14.1 µM (active); that for `COc1cc(OC)c(OC)cc1CN1CCc2nc(Nc3ccc4c(c3)OCCO4)ncc2C1` was “inactive”; that for `Cc1ccc(C(=O)NCCc2ccccc2)cc1N1CCCC1=O` was “inactive”.
The value for `CC(C)OCCCn1c(NN)nc2ccccc2c1=O` was “inactive”; that for `COc1ccc(-n2c(N)c(C(=O)NCC3CCCO3)c3nc4ccccc4nc32)c(OC)c1` (stereo not given) was “inactive”.
Regarding `COCC(=O)N(CCN(C)C)Cc1cc2cc3c(cc2nc1Cl)OCO3`, the Potency entry was “inactive”.
In the case of `O=C(CN(C(=O)CCC(=O)Nc1nccs1)c1ccccc1F)NCc1ccc(F)cc1`, the Potency entry was “inactive”.
Under `CCOC(=O)c1cc2c(=O)n3ccccc3nc2n(CCCOC)/c1=N\C(=O)C(C)Oc1ccccc1` (stereo not given) stands “inactive”; under `CCCn1nc(NC(=O)CC)c2cc3cccc(C)c3nc21`, “inactive”.
For `Cc1ccc(-n2c(S)nnc2Cn2c(C)nc3ccccc32)cc1`, the Potency result was “inactive”.
Under `Cc1cc(Nc2cccc(Cl)c2)nc2ccc(NC(=O)COc3ccc(Cl)cc3)cc12` stands “inactive”.
The value for `Cc1[nH]c2ccccc2c1/C=C/C(=O)c1ccncc1` was “inactive”; that for `Cc1ccc2[nH]c(CSc3nc(C)ccc3C#N)nc2c1` was “inactive”; that for `Cc1c(-c2ccc(Cl)cc2)c(=O)oc2c(CN3CCCC3)c(O)ccc12` was “inactive”.
Under `CC1CCN(C(=O)c2cc(Cl)ccc2NC(=O)c2ccco2)CC1` stands “inactive”.
Consider `CCN(CC)c1ccc2c(C)cc(=O)oc2c1`, for which the Potency entry was “inactive”.
The value for `Cc1cc(C(=O)O)ccc1-c1ccc(/C=C2\NC(=O)N(Cc3ccccc3Cl)C2=O)o1` was “inactive”.
Take `O=C(OCC(=O)N(c1ccccc1)C1CCCCC1)c1ccc(CO)cc1`: the Potency entry was “inactive”.
As to `Cc1cc(S(=O)(=O)NC(C)C)ccc1OCC(=O)NCc1ccccc1`, the Potency entry was “inactive”.
The value for `CCc1csc(CCNC(=O)C2CCC(=O)N(Cc3ccccc3F)C2)n1` (stereo not given) was “inactive”; that for `O=C1C(=O)c2ccccc2C(O)=C1CCCCl` was 25.1 µM (active); that for `Cc1nc2ccc(NS(=O)(=O)c3c(F)cc(F)cc3Br)cc2s1` was “inactive”.
On to `CCOc1cccc(CN2CCCC(C(=O)c3cccc(C(F)(F)F)c3)C2)c1O` (stereo not given), for which the Potency entry was “inactive”.
Under `COc1cc(/C=C/c2nc3ccccc3s2)cc(OC)c1O` stands “inactive”; under `CCCCc1c(-c2ccc(OC)c(OC)c2)ncn1CCc1ccccc1OC`, 22.4 µM (active).
Under `Cn1c(=O)n(CCOc2ccc([N+](=O)[O-])cc2)c2ccccc21` stands “inactive”; under `COc1ccc(CN(C)Cc2c(O)ccc3cc(Br)ccc23)cc1OC`, “inactive”.
In the case of `CN(C)c1ccc(N=Nc2nc3ccccc3n2C)cc1`, the Potency entry is “inactive”.
The value for `COc1ccc(/C=c2\s/c(=C/C(=O)c3ccc(C)cc3)[nH]c2=O)c(OC)c1` was “inactive”.
Under `CCn1c(C(C)NC(C)=O)nc2ccccc21` (stereo not given) stands “inactive”.
Take `CCCN1C(=O)c2cccc3c(N4CCCCC4)ccc(c23)C1=O`: the Potency entry is “inactive”.
The value for `Cc1ccc(Nc2nc(N)nc(CCl)n2)cc1` was 4.74 µM (active); that for `O=[N+]([O-])c1cc(/C=N/N=C(/Nc2ccccn2)c2ccccn2)ccc1O` was 2.67 µM (active).
`O=C(Nc1nc2c(s1)CN(Cc1ccccc1)CC2)C1CCCC1`: the Potency entry is “inactive”.
The value for `COc1ccc([N+](=O)[O-])c(S(=O)(=O)c2ccc(Cl)cc2)n1` was 14.1 µM (active); that for `CC(C)C[C@H](N)c1nnc(S(=O)(=O)Cc2cccc(F)c2)o1` was 39.8 µM (active).
Under `NC(Cc1ccc([N+](=O)[O-])cc1)=NOC(=O)C(c1ccccc1)c1ccccc1` stands 25.1 µM (active); under `Nc1nnnn1/N=C/c1cc(Cl)ccc1O`, “inactive”; under `CCN1C/C(=C/c2ccc(N3CCOCC3)cc2)C(=O)/C(=C/c2ccc(N3CCOCC3)cc2)C1`, 25.1 µM (active).
The value for `O=C1c2cccc3c(N4CCCCC4)ccc(c23)C(=O)N1c1ccc(O)cc1` was “inactive”.
For the molecule `C=CCNC(=O)C(C#N)c1nc2ccccc2nc1N1CCCCCC1` (stereo not given), the Potency result is “inactive”.
